# Compound activity: PubChem, National Center for Advancing Translational Sciences (NCATS)
# In the library only some 8.3% were active in any assay of this set; here they are far more common.
# HCMV antiviral – qHTS Assay for inhibitors of the human cytomegalovirus (HCMV); HFF cells, HCMV-luciferase reporter, 72 h; hits give low values; activity change, negative = inhibition, % at 57.5 µM; 4.5% of 410,000 active; AID 1259415, 2018; in the data active means activity change below about -60%; inconclusive means no clear call, values can overlap the other calls; inactive means above about -39%
#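 Luciferase read-out from HCMV-luciferase-infected HFFs (MOI 1 PFU/cell) 72 h post infection at 37C; compounds added after 16 h cell attachment; activity normalized between buffer-only basal and Salinomycin (10uM) inhibitor controls.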
# Giardia FBPA inh – qHTS Assay for Inhibitors of Fructose-1,6-bisphosphate Aldolase from Giardia Lamblia; A8B2U2; purified Giardia FBPA; Potency, µM (highest dose often 59.6 µM), inactives show at the highest dose activity, negative = inhibition, actives largely listed as inhibitors; 0.71% of 290,000 active; further: potency means the concentration at half of the fitted maximal effect; nearly all actives have a fitted effect of over 55% in size
# Target sequence (A8B2U2 whole entry, looked up): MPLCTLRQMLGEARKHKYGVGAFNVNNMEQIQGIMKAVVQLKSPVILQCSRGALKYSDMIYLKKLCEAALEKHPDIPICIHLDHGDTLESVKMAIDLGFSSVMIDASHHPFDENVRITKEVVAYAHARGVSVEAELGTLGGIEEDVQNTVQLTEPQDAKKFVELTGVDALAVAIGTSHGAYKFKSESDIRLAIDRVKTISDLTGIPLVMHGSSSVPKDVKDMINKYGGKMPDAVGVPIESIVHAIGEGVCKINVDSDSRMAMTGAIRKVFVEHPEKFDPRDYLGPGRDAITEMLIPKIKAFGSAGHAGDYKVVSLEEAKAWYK
#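 40 nM FBPA preincubated 10 min at RT with compound (up to 57.5 uM final), then substrate plus GAPDH/TPI/NAD/arsenate coupling and diaphorase/resazurin added. Fluorescence read after 20 min at RT, 525/598 nm.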
# HCV inh – qHTS Assay for Inhibitors of Hepatitis C Virus (HCV) | Huh7.5.1 HCVcc-Cre infection, luciferase reporter, 44 h | Potency, µM (highest dose often 41.8 µM), without a hit: top-dose activity change, negative = inhibition, hits mostly inhibitors | 3.4% of 340,000 active; further: potency means the concentration at half of the fitted maximal effect
#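 HCVcc-Cre virus at an moi near 0.5 was added right after compound to cells cultured 4 h from seeding (1,000 cells/well). Luciferase activity was determined 44 h later, 15 min after substrate addition at RT.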
# FMDV inh – High Throughput Screening for Foot and Mouth Disease Virus Antivirals | Potency, µM (series often up to 57.9 µM), for the others: at the highest dose activity change, negative = inhibition, usual class: inhibitors | 1.2% of 410,000 active | AID 1159524, 2015 | FMDV antiviral cell-based qHTS; calls by dose curve; tested in HEK293T cells; further: read-out not given here; potency means the concentration at half of the fitted maximal effect; nearly all actives have a fitted effect of over 45% in size
# MARV entry inh – qHTS for inhibitors of binding or entry into cells for Marburg Virus | Potency, µM (highest dose often 37.8 µM), for inactives: at the top dose activity change, negative = inhibition, most hits filed as inhibitors | Marburg virus pseudotyped entry inhibition, cell reporter | 1.8% of 300,000 active; calls by dose curve; tested in HEK293 cells; further: potency means the concentration at half of the fitted maximal effect
# LASV entry inh – qHTS for Inhibitors of binding or entry into cells for Lassa Virus | Lassa virus pseudotype entry inhibition, cell reporter | Potency, µM (titrated, usually from 37.9 µM), for the others: top-dose activity change, negative = inhibition, actives largely listed as inhibitors | 1.2% of 300,000 active | AID 540256, 2011; calls by dose curve; tested in HEK293 cells; further: potency means the concentration at half of the fitted maximal effect; nearly all actives have a fitted effect of over 50% in size
# * marks the source's active call; other numbers are inactive results; ? = inconclusive; . = not tested or not shown; [ ] = remark or other dose. Unless noted, the call rests on the fitted dose curve; in most records, active means well fitted curve in the direction sought with a large enough effect; inconclusive means small, poorly fitted or top-dose-only effect, or another doubt; inactive means no such curve, though single readings can be large; an effect the other way counts as inactive or inconclusive. On the % scale 0 is the no-effect control and ±100 the full control effect.
SMILES,HCMV antiviral,Giardia FBPA inh,HCV inh,FMDV inh,MARV entry inh,LASV entry inh
O=C1OC(Nc2nc(-c3ccc(F)cc3)cs2)c2ccccc21 (centres undefined),-91*,-1%,-7%,-19%,?,1%[46.1 µM]
Cc1cc(C)c2c(CN3CCN(c4ccccc4)CC3)cc(=O)oc2c1,-4,.,.,-19%,.,.
CCOC(=O)C1CCN(S(=O)(=O)c2cc3c4c(c2)CC(=O)N4CCC3)CC1,10,.,.,0%,.,-3%[46.1 µM]
COc1ccc(CC(=O)N2CCc3cc(OC)c(OC)cc3C2COc2ccc(F)cc2)cc1OC (centres undefined),20,.,.,25µM*,.,?
CCCn1c(=O)c2c(nc3n2CCCN3CCc2ccccc2)n(C)c1=O,-62*,8%,-25%,?,?,-23%
C[C@H](c1ccccc1)N1C[C@@H](COCc2ccccc2)Oc2cccc(N3CCCCC3)c2S1(=O)=O,-93*,.,.,.,.,.
CC(CCc1ccccc1)NC(=O)COC(=O)c1ccc(S(C)(=O)=O)c([N+](=O)[O-])c1 (centres undefined),-99*,1%,?,?,?,?
CCOc1cc(CNc2ccc(Br)cc2)cc(Br)c1OCC(=O)NC(C)(C)C,?,-9%,?,?,-20%,-10%
CN(C)CCNC(=O)c1cccc2nc3cccc(F)c3nc12,-99*,.,?,-22%,?,-9%
Cc1nn(-c2ccc(F)cc2)c(C)c1CNC(=O)c1ccc(-n2cc(NC(=O)c3ccoc3)cn2)cc1,.,.,.,-10%,.,.
CN(/N=C/c1ccc([N+](=O)[O-])o1)c1ccccc1,-78*,-1%,-6%,0%,-25%[46.1 µM],-14%
Cc1ccc(Sc2ccc(N3CCCC(C(=O)Nc4ccc(F)c(Cl)c4)C3)nn2)cc1 (centres undefined),-9,.,.,-11%,-4%[46.1 µM],?
CCc1ccc(C(=O)NC2=NC(c3cc(OC)ccc3OC)CC(=O)N2)cc1 (centres undefined),-9,.,.,-10%,21%[46.1 µM],-13%[46.1 µM]
Cc1nn(-c2ccc(N3CCCCC3)nn2)c(C)c1CCC(=O)Nc1ccc(F)cc1F,-27,.,.,-17%,.,?
CCC[C@H]1[C@@H](NS(=O)(=O)c2ccc([N+](=O)[O-])cc2)CC[C@@]23CCCN2C(=O)CCC[C@@H]13,-7,.,.,.,.,.
CN(C)/C=C1/N=C(c2ccccc2)OC1=O,1,4%,-10%,12%,?,?
N[C@H](Cn1ccc(=O)n(Cc2ccccc2C(=O)O)c1=O)C(=O)O,.,-23%,.,3%,.,.
CCC(=O)N1N=C(c2cccs2)CC1c1ccc(C)cc1 (centres undefined),21,-6%,-15%,7%,.,.
COC1=CC(=O)c2nc(Cl)ccc2C1=O,-101*,.,.,10µM*,.,.
COc1ccc(NC(=O)CSc2ccc3ccccc3c2)cc1S(=O)(=O)N1CCCCC1,-82*,0%,5µM*,?,?,?
Cc1ccc(NC(=O)c2ccc(S(=O)(=O)N3CCCCCC3)cc2)nc1,?,.,?,?,?,-8%
O=C(CNC(=O)c1ccco1)OCC(=O)c1ccc([N+](=O)[O-])cc1,-64*,-9%,1%,-1%,4%[46.1 µM],-17%
CCCCNC(=O)COC(=O)c1c2c(nc3ccccc13)/C(=C/c1cccs1)CC2,78,-4%,2.2µM*,19%,?,?
O=c1c(-c2ccc(O[C@@H]3O[C@H](CO)[C@@H](O)[C@H](O)[C@H]3O)cc2)coc2cc(O)cc(O)c12,.,0%,.,.,.,.
COc1ccccc1C(=O)Nc1cccc(OCc2cc(=O)n3ccccc3n2)c1,-36,.,.,4%,.,-9%[46.1 µM]
SMILES,HCMV antiviral,Giardia FBPA inh,HCV inh,FMDV inh,MARV entry inh,LASV entry inh
CC(=O)OC1C[C@@]2(C)C(c3ccoc3)C[C@H]3O[C@@]32[C@@]2(C)C(=O)C(O)=C3C(C)(C)C(=O)C=C[C@]3(C)C12 (some centres undefined),.,-10%,.,7.9µM*,.,.
COc1cccc(-c2nc(NC(C)C)c3ccccc3n2)c1O,-15,-10%,?,?,-29%,-10%
COc1ccc(C(=O)NC2CCCCCC2)cc1S(=O)(=O)N1CCCC1,-63*,1%,5%,47%,27%[46.1 µM],20%
Cc1cc(C)c(Cc2c(C)nc3c(C(=O)NCc4ccco4)cnn3c2C)c(C)c1,-99*,12%,8.9µM*,18µM*,?,-15%
CCC(C)NCC(O)(c1ccc(Cl)cc1)c1ccc(Cl)cc1 (centres undefined),-25,4%,-16%,0%,?,-29%
Cc1cc(C)n(-c2nc3ccccc3nc2Nc2ccc(Cl)c(Cl)c2)n1,19,.,.,-3%,-16%[46.1 µM],3%[46.1 µM]
CC(=O)c1ccc(OCc2cc(C(=O)N(C)Cc3nc4c(C)cccc4[nH]3)no2)cc1,24,4%,-17%,-28%,19%,-13%
COc1ccc(C#Cc2c(-c3ccccc3OC)oc3ccccc23)cc1,-10,.,.,.,.,.
Cc1cc(C)c(OCC(=O)Nc2ccc(NC(=O)c3ccco3)cc2)c([N+](=O)[O-])c1,-34,3%,-19%,-25%,-15%,-1%
CCCCCc1ccc(-c2cn(CCc3c[nH]c4ccccc34)nn2)cc1,-61*,-1%,?,-23%,.,.
CC1=CC(=C(C#N)c2nc3ccccc3s2)C=C(C)N1CC1CCCO1 (centres undefined),38,-27%,11µM*,10%,?,23%
CCCn1c(SCC(=O)NC(C)c2ccccc2)n[nH]c1=O (centres undefined),-29,2%,23%,-16%,-17%,25%
COc1ccc(OCCSc2nnc(CCNC(=O)c3ccc(Cl)c(Cl)c3)n2C)cc1,5,3%,0%,?,6%,22%
COc1cccc(-c2nnc3sc(C4CCCCC4)nn23)c1,-84*,9%,-28%,18%,15%,-7%
C=CC[C@@H](CC(=O)N[C@@H](CO)Cc1ccccc1)C(=O)NC[C@H](OC(=O)[C@@H](CC=C)Cc1ccc(F)cc1)c1ccccc1,-64*,.,21%,?,.,.
O=C(NC1=NCCS1)C1COc2ccccc2O1 (centres undefined),?,4%,0%,10µM*,1µM*,?
COn1c(=O)c(-c2cccs2)[n+]([O-])c2ccccc21,3,-3%,?,?,?,0%
COc1cc(/C=N/NC(=S)Nc2cccc(Cl)c2C)ccc1OCC(=O)N1CC(C)OC(C)C1 (centres undefined),-33,-10%,11µM*,?,?,?
CCc1cc(C(=O)Nc2cnn(Cc3ccc(F)cc3)c2)no1,55,.,.,37%,2%[46.1 µM],-22%[46.1 µM]
O=C(NCCc1ccccc1)c1cc(=O)[nH]c2ccccc12,-60*,3%,15%,4%,10%[46.1 µM],-27%[46.1 µM]
CCOC(=O)C1=C(Cc2ccc(Cl)cc2)C(=O)c2ccccc2C1=O,.,2.5µM*,11µM*,?,?,23µM*
Oc1cccc(NC(=S)Nc2ccc(SC(F)F)cc2)c1,-7,-5%,8%,-1%,?,4%
CCCCC[C@H](O)/C=C\[C@@H]1[C@H](O)CC(=O)[C@@H]1CCCCCCC(=O)O,.,1%[21.7 µM],.,.,.,.
O=C1NC(=S)NC(=O)C1=Cc1c(Cl)cccc1Cl,-61*,.,10%,20µM*,11%[46.1 µM],0%[46.1 µM]
